Here are results for 47 molecules from PubChem BioAssay AID1345082 (National Center for Advancing Translational Sciences (NCATS), 2018).

Molecules are shown by their SMILES. Out of some 94,000 compounds screened, about 4,000 (4.3%) were called active. About 29% were inconclusive and are not listed. What follows is part of a selection rich in actives, with near analogues and random picks from the rest. A number with no mark means an inactive call. The call rests on the fitted dose curve; in most records, active means well fitted inhibition curve with a large enough effect; inconclusive means small, poorly fitted or top-dose-only effect; inactive means no such curve, though single readings can be large or run the other way.
On the % scale 0 is the no-effect control and ±100 the full control effect; potency means the concentration at half of the fitted maximal effect.

This assay in a line: Cytotoxic Profiling in NIH 3T3 Cell Line of Diverse Libraries Using Quantitative High-Throughput Screening. Further: nearly all actives have a fitted effect of over 55% in size. To be noted: NIH 3T3 viability, CellTiter-Glo ATP luminescence, 48-72 h; series mostly up to 96.7 µM; activity change, negative = cytotoxicity: at the top concentration. From the text: Cell-based phenotypic screening is a commonly used approach to discover biological pathways, novel drug targets, chemical probes and high-quality hit-to-lead molecules. Many hits identified from high-throughput screening campaign are ruled out through a series of follow-up potency, selectivity/specificity, and cytotoxicity assays. Prioritization of molecules with little or no cytotoxicity for a more in-depth downstream evaluation influence the future direction of projects, so cytotoxicity profiling of the screening libraries at early stage is essential for increasing the likelihood of candidate success. In this study, we analyzed results from a cell-based cytotoxicity screening campaign, comprising nearly 10,000 compounds in NCATS annotated libraries, and over 100,000 compounds in a diversity library, evaluated in four normal cell lines (HEK 293, NIH 3T3, CRL-7250 and HaCat) and a cancer cell line (KB 3-1, a HeLa subline) with overall screening outcomes, hit rates, pan-activity and selectivity. For the annotated library, we also examined the primary targets and mechanistic pathways regularly associated with cell death. To our knowledge, this is the first study to use high-throughput screening to profile large libraries for cytotoxicity assessment in both normal and cancer cell lines. In summary, the results generated here constitutes a valuable resource for the scientific community and provides insight on identifying cytotoxic compounds with particular mechanisms of action, and prioritizing compounds with suitable cytotoxicity profile for further evaluation.
NIH 3T3 cells were seeded into white 1536-well plates using a Multidrop Combi peristaltic dispenser (ThermoFisher, Waltham, MA) at a density of 400 cells/well in 5 uL of medium respectively. A pintool (Kalypsys) was used to transfer 23 nL of compound solution to the 1536-well assay plates. After 48 or 72 hr incubation at 37 degree Celsius, 5% CO2 and 95% humidity, 2.5 uL of CellTiter-Glo (Promega) was dispensed into each well using a dispenser (Aspect Automation, St. Paul, MN) with solenoid valves (Lee Valves, Westbrook CT). Plates were left at room temperature for 10 min before imaging the ATP-coupled luminescence using a ViewLux microplate imager (PerkinElmer, Waltham, MA).
For orientation: Cellular ATP, detected with luciferase, serves as a proxy for viable cell number.
Take `Cn1ccc(Nc2cc3c(cn2)CN(CCc2ccccc2)CCN3)n1`: the Potency is 79.4 µM (active). As for `c1ccc2sc(C3CCCN(Cc4cc5n(n4)CCNC5)C3)nc2c1` (configuration not stated), the “activity change, negative = cytotoxicity” value is -15.9%.

With `O=C(COc1ccc(NC(=O)C2CC2)cn1)NCc1ccc(F)cc1F`, the molecule was called inactive. `CNC(=O)[C@H]1C[C@H](Oc2ccccc2)CN1C(=O)c1cc(-c2ccccc2)n[nH]1`: the “activity change, negative = cytotoxicity” value is -20.2%. Turning to `CCn1cc(S(=O)(=O)N2CC[C@H](CNC(C)=O)[C@H](N(C)C)C2)cn1`, the “activity change, negative = cytotoxicity” value is -3.26%. For the molecule `O=C(CCc1conc1-c1ccccc1)NCc1ccco1`, the “activity change, negative = cytotoxicity” value is 0.389%. For `Cn1cc(CN2CCOC[C@H]2c2ncc(-c3cccc(F)c3)[nH]2)c2ccccc21`, the Potency was 39.8 µM (active). Turning to `O=C(Cc1cccc(Cl)c1)N1CCCN(c2ccc3nnc(C4CC4)n3n2)CC1`, the “activity change, negative = cytotoxicity” value is -5.27%. As for `Cc1cccc(CN2CCc3ncc(C(=O)NCc4ccccc4)n3CC2)n1`, the Potency was 89.1 µM (active). Regarding `CCN1c2cc(C(=O)Nc3ccc(F)c(Cl)c3)ccc2C(=O)N2CCCCC21` (configuration not stated), the Potency is 25.1 µM (active).

For `COc1cccc([S+](=O)([O-])N2CCC3(CC2)C(=O)NN=C3c2ccncc2)c1`, the “activity change, negative = cytotoxicity” value is -38.1%.

As for `CCNC(=O)O[C@@H]1CO[C@H]2[C@@H]1OC[C@@H]2NC(=S)Nc1cccc2ccccc12`, the Potency is 79.4 µM (active). As for `O=C(NCc1ccc(F)cc1F)c1nnn2c1COC(c1ccc(Br)cc1)C2` (configuration not stated), the “activity change, negative = cytotoxicity” value was -20.1%. For `N#Cc1ccc(CN2CCc3nc(C(=O)N4CCOCC4)oc3CC2)cc1`, the “activity change, negative = cytotoxicity” value was -23.4% [at 138 µM]. Turning to `Cc1cc(=O)n(CC(=O)Nc2cccc(Cl)c2C)c(N2CCc3ccccc3C2)n1`, the outcome was inactive. As to `CN1CCC(N2CCC[C@H]2c2nc(-c3ccc(OC4CCCCC4)nc3)no2)CC1`, the Potency was 28.2 µM (active). As to `COCC(=O)Nc1nc2c(s1)C[C@@H]1[C@](C)(CO)[C@H](O)CC[C@@]1(C)[C@@H]2CC(=O)NCCN1CCOCC1`, the “activity change, negative = cytotoxicity” value was -5.42%. Take `COc1ccc(CC(=O)N2CCC[C@H]2c2nc(-c3ccccc3)no2)cc1`: the “activity change, negative = cytotoxicity” value was -21.5%. On to `O=C(C1CCCC1)N1C[C@@H](CO)[C@H](c2ccncc2)C1`, for which the “activity change, negative = cytotoxicity” value is 2.17%. Regarding `Cc1ccc(-c2nnc3ccc(-c4ccoc4)nn23)nc1`, the Potency is 100 µM (active). For `CC(=O)N1CCN(C(=O)C[C@@H]2c3nc(NC(=O)c4cccs4)sc3C[C@@H]3[C@](C)(CO)[C@H](O)CC[C@]32C)CC1`, the “activity change, negative = cytotoxicity” value is -7.77%.

With `CCCCOC(=O)c1ccc(NC(=O)c2c(OC)cc(=O)n3c2CCCC3)cc1`, the “activity change, negative = cytotoxicity” value was -8.34%. Same read-out and setting: the same measure for `CN(C)C[C@@H]1CN(c2ncccn2)C[C@H]1NC(=O)Cc1ccccc1Cl`: -7.01%; for `O=C(Cc1cccc(F)c1)Nc1cnc(-c2cccnc2)nc1`: -21.8%. Consider `COCCOCC(=O)N1CCC2(CC1)CC(N(C(=O)c1ccccc1)C1CC1)CCO2` (configuration not stated), for which the “activity change, negative = cytotoxicity” value is -17%. In the case of `Cc1nc(-c2cn(C3CCCN(C(=O)c4sccc4C)C3)nn2)no1` (configuration not stated), the “activity change, negative = cytotoxicity” value is -3.14%.

Turning to `CCn1c(=O)c2ccnn2c2ccc(C(=O)NCc3ccc(N4CCOCC4)cc3)cc21`, the “activity change, negative = cytotoxicity” value is -27.2%. As for `O=C1NCCCCCN(C(=O)NCCc2ccccc2)[C@H]2CCC[C@@H]12`, the “activity change, negative = cytotoxicity” value is -18.9%.

As to `CN(C)C(=O)c1nc(-c2ccc(Cl)cc2Cl)c2cnccn12`, the “activity change, negative = cytotoxicity” value is -16%. For the molecule `Cc1ccnc(N2CC[C@@H]3[C@@H](CCC(=O)N3CCc3ccccn3)C2)n1`, the “activity change, negative = cytotoxicity” value is -23.3%. On to `COc1ccc2[nH]c(C(=O)N3C[C@@H](Oc4ccccc4)C[C@H]3C(=O)N3CCCC3)cc2c1`, for which the “activity change, negative = cytotoxicity” value was -4.04%. Same read-out and setting: in the case of `CCN1CC(C(=O)NCC2(c3ccccc3F)CCCC2)CC1=O` (configuration not stated) it was -19.2%. On the same count and under the same terms, in the case of `CN(Cc1nccn1C)C(=O)c1cc(CN2CCC(Cc3ccccc3)CC2)on1` it was -27.7%; in that of `COc1cccc(F)c1C(=O)N1C[C@H](N)C[C@H]1C(=O)NC(C)C`, -22.2%.

As to `OC1(CN2CCC(CCn3cccn3)CC2)CNCCOC1` (configuration not stated), the “activity change, negative = cytotoxicity” value is -1.98%.

`COc1ccc(CNC(=O)Cc2c[nH]c3ncc(-c4ccccc4)cc23)cc1OC`: the Potency is 39.8 µM (active).

For `O=C(NCc1ccc2c(c1)OCO2)C1CN(C2CCCCC2)C(=O)N1` (configuration not stated), the “activity change, negative = cytotoxicity” value was -28.4% [at 138 µM]. In the case of `COc1ccc(C(=O)N2C[C@@H](CO)[C@H](c3ccncc3)C2)cc1F`, the outcome was inactive. For `COc1cccc(-c2ccc(C(=O)N3CCC(NC(=O)Cc4ccc(F)cc4)CC3)cc2)c1`, the Potency was 39.8 µM (active). `Cc1ccc(NC(=O)N[C@@H]2C=C(C(=O)NCCC(N)=O)C[C@@H](O)[C@@H]2O)cc1`: the “activity change, negative = cytotoxicity” value is 2.14% [at 174 µM]. The same measure, in the same setting: in the case of `Cc1nc(CCNc2nccc(-c3cccnc3)n2)nc2c1CCCC2` it was 2.97%; in that of `COc1cccc(NC(=O)c2c(OC)cc(=O)n3c2CCCC3)c1`, -8.97%; in that of `Cn1ncc2c(C(=O)NCC(F)(F)F)cc(-c3ccc(C(F)(F)F)cc3)nc21`, -7.73%. As to `CC(C)c1noc(-c2ccn3c(CNC(=O)c4ccc5ccccc5n4)nnc3c2)n1`, the “activity change, negative = cytotoxicity” value was 0.0071%. `CC#CCN1C(=O)NC(CCc2ccccc2)(C2CCN(Cc3ccccc3-c3ccco3)CC2)C1=O` (configuration not stated): the “activity change, negative = cytotoxicity” value was -25.6%. With `Cn1cnc(S(=O)(=O)N[C@H]2CCN(C(=O)c3ccco3)[C@H](C(=O)N[C@@H](Cc3cccs3)C(N)=O)C2)c1`, the “activity change, negative = cytotoxicity” value is -17.1%. As to `COCCOc1ccc(-c2noc([C@@H]3CCCN3Cc3cccnc3)n2)cn1`, the “activity change, negative = cytotoxicity” value was -21.8% [at 138 µM].
